This is an account of results in the supplement of paper PMC9492666.

Where a name gives a salt, the structure may show the parent alone.
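Further: viability read by CCK-8 kit in 96-well plates, part of a combination screen pairing lipid-metabolism-targeting compounds with erastin.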

The assay relates to HCC1937. Briefly: relative cell viability, compound + erastin, vs DMSO (fraction of DMSO control); higher = less growth inhibition. The following applies: 72 h.
For `NNC(=O)c1nn(Cc2ccc(Cl)cc2Cl)c2ccccc12` [Adjudin] + CCOc1ccccc1-n1c(C(C)N2CCN(C(=O)COc3ccc(Cl)cc3)CC2)nc2ccccc2c1=O [erastin], the relative cell viability came to 0.557.

In the case of `O=C(/C=C/c1ccc(/C=C/C(=O)Nc2ccc(C3=NCCN3)cc2)cc1)Nc1ccc(C2=NCCN2)cc1` + CCOc1ccccc1-n1c(C(C)N2CCN(C(=O)COc3ccc(Cl)cc3)CC2)nc2ccccc2c1=O [erastin], the relative cell viability amounted to 0.554.

For `COc1cc(F)c(C(C)C)cc1-c1ccc(C(F)(F)F)cc1CN1C(=O)O[C@H](c2cc(C(F)(F)F)cc(C(F)(F)F)c2)[C@@H]1C` [Anacetrapib] + CCOc1ccccc1-n1c(C(C)N2CCN(C(=O)COc3ccc(Cl)cc3)CC2)nc2ccccc2c1=O [erastin], the relative cell viability came out at 0.557.

As to `Fc1ccc(-c2c3cccc(C(F)(F)F)c3nn2Cc2ccc(F)cc2Cl)cc1` + CCOc1ccccc1-n1c(C(C)N2CCN(C(=O)COc3ccc(Cl)cc3)CC2)nc2ccccc2c1=O [erastin], the relative cell viability turned out to be 0.797.

For the compound `CC(C)(Oc1ccc(C(=O)c2ccc(Cl)cc2)cc1)C(=O)O` [Fenofibric acid] + CCOc1ccccc1-n1c(C(C)N2CCN(C(=O)COc3ccc(Cl)cc3)CC2)nc2ccccc2c1=O [erastin], the relative cell viability is 0.677.

Take `COc1ccc(/C=C/c2cc(O)cc(O[C@@H]3O[C@H](CO)[C@@H](O)[C@H](O)[C@H]3O)c2)cc1` [Deoxyrhapontin] + CCOc1ccccc1-n1c(C(C)N2CCN(C(=O)COc3ccc(Cl)cc3)CC2)nc2ccccc2c1=O [erastin]: the relative cell viability was determined as 0.576.

On to `CC(=O)O[C@H](CC=C(C)C)C1=CC(=O)c2c(O)ccc(O)c2C1=O` [Acetyl shikonin] + CCOc1ccccc1-n1c(C(C)N2CCN(C(=O)COc3ccc(Cl)cc3)CC2)nc2ccccc2c1=O [erastin], for which the relative cell viability came out at 0.617.

For `CCCc1cc(-c2nc(-c3ccc(NS(C)(=O)=O)cc3)cs2)ccn1` + CCOc1ccccc1-n1c(C(C)N2CCN(C(=O)COc3ccc(Cl)cc3)CC2)nc2ccccc2c1=O [erastin], the relative cell viability is 0.394.

`CCc1ccc(N(CC(C)C)S(=O)(=O)c2ccc(OCC3CCOCC3)c(CO)c2)cc1` + CCOc1ccccc1-n1c(C(C)N2CCN(C(=O)COc3ccc(Cl)cc3)CC2)nc2ccccc2c1=O [erastin]: the relative cell viability was found to be 0.508.

In the case of `CC(C)OC(=O)C(C)(C)Oc1ccc(C(=O)c2ccc(Cl)cc2)cc1` [Fenofibrate] + CCOc1ccccc1-n1c(C(C)N2CCN(C(=O)COc3ccc(Cl)cc3)CC2)nc2ccccc2c1=O [erastin], the relative cell viability came out at 0.878.

With `O=S(=O)(c1ccccc1)N(CC(F)(F)F)c1ccc(C(O)(C(F)(F)F)C(F)(F)F)cc1` + CCOc1ccccc1-n1c(C(C)N2CCN(C(=O)COc3ccc(Cl)cc3)CC2)nc2ccccc2c1=O [erastin], the relative cell viability turned out to be 0.835.

In the case of `O=C1C(SCCO)=C(SCCO)C(=O)c2ccccc21` + CCOc1ccccc1-n1c(C(C)N2CCN(C(=O)COc3ccc(Cl)cc3)CC2)nc2ccccc2c1=O [erastin], the relative cell viability was 0.575.

In the case of `NC(=O)c1cnccn1` [Pyrazinamide] + CCOc1ccccc1-n1c(C(C)N2CCN(C(=O)COc3ccc(Cl)cc3)CC2)nc2ccccc2c1=O [erastin], the relative cell viability was found to be 0.791.

As for `CC(C)n1c(/C=C/C(O)CC(O)CC(=O)O)c(-c2ccc(F)cc2)c2ccccc21` (configuration not stated) [Fluvastatin sodium salt] + CCOc1ccccc1-n1c(C(C)N2CCN(C(=O)COc3ccc(Cl)cc3)CC2)nc2ccccc2c1=O [erastin], the relative cell viability came out at 0.58.

Turning to `O=C(NN1CCCCC1)c1nn(-c2ccc(Cl)cc2Cl)c(-c2ccc(C#Cc3ccc(C(F)(F)F)cc3)s2)c1CNS(=O)(=O)N1CCCC1` + CCOc1ccccc1-n1c(C(C)N2CCN(C(=O)COc3ccc(Cl)cc3)CC2)nc2ccccc2c1=O [erastin], the relative cell viability was 0.496.

As for `COc1cccc(-n2c(=O)[nH]c3cc(Cl)n(-c4ccc(-c5cccc(OC)c5O)cc4)c3c2=O)c1` + CCOc1ccccc1-n1c(C(C)N2CCN(C(=O)COc3ccc(Cl)cc3)CC2)nc2ccccc2c1=O [erastin], the relative cell viability worked out at 0.66.

For `O=C(O)C(=O)Nc1sc2c(c1C(=O)O)CCNC2` + CCOc1ccccc1-n1c(C(C)N2CCN(C(=O)COc3ccc(Cl)cc3)CC2)nc2ccccc2c1=O [erastin], the relative cell viability amounted to 0.755.

Regarding `O=c1ccc2cc(O)c(O)cc2o1` [Esculetin] + CCOc1ccccc1-n1c(C(C)N2CCN(C(=O)COc3ccc(Cl)cc3)CC2)nc2ccccc2c1=O [erastin], the relative cell viability came out at 0.648.

In the case of `CCN(CC)Cc1ccc(C(=O)N(CCc2ccccc2OC)[C@@H]2CCNC2)cc1` + CCOc1ccccc1-n1c(C(C)N2CCN(C(=O)COc3ccc(Cl)cc3)CC2)nc2ccccc2c1=O [erastin], the relative cell viability is 0.872.

For the compound `C/C=C/c1cc(OC)c(OC)cc1OC` [alpha-Asarone] + CCOc1ccccc1-n1c(C(C)N2CCN(C(=O)COc3ccc(Cl)cc3)CC2)nc2ccccc2c1=O [erastin], the relative cell viability stood at 0.594.

With `C[N+](C)(C)CC(O)CC(=O)[O-]` (stereo not drawn) [L(-)-Carnitine] + CCOc1ccccc1-n1c(C(C)N2CCN(C(=O)COc3ccc(Cl)cc3)CC2)nc2ccccc2c1=O [erastin], the relative cell viability stood at 0.781.

As to `COc1cc(N2CCN(C)CC2)ccc1Nc1ncc2c(n1)N(C1CCC1)C(=O)N(c1c(C)cccc1C)C2` + CCOc1ccccc1-n1c(C(C)N2CCN(C(=O)COc3ccc(Cl)cc3)CC2)nc2ccccc2c1=O [erastin], the relative cell viability stood at 0.56.

Consider `C[C@]12CC[C@@H](O)C[C@@H]1CC[C@@H]1[C@@H]2CC[C@]2(C)C(=O)CC[C@@H]12` [Androsterone] + CCOc1ccccc1-n1c(C(C)N2CCN(C(=O)COc3ccc(Cl)cc3)CC2)nc2ccccc2c1=O [erastin], for which the relative cell viability stood at 0.763.

Consider `Cc1c(C(=O)NN2CCOCC2)nn(-c2ccc(Cl)cc2Cl)c1-c1ccc(I)cc1` + CCOc1ccccc1-n1c(C(C)N2CCN(C(=O)COc3ccc(Cl)cc3)CC2)nc2ccccc2c1=O [erastin], for which the relative cell viability was found to be 0.1.

On to `Cc1cc([N+](=O)[O-])ccc1NS(=O)(=O)c1cc(Cl)ccc1Cl` + CCOc1ccccc1-n1c(C(C)N2CCN(C(=O)COc3ccc(Cl)cc3)CC2)nc2ccccc2c1=O [erastin], for which the relative cell viability turned out to be 0.585.

As for `CCOC(=O)C(C)(C)Oc1ccc(Cl)cc1` [Clofibrate] + CCOc1ccccc1-n1c(C(C)N2CCN(C(=O)COc3ccc(Cl)cc3)CC2)nc2ccccc2c1=O [erastin], the relative cell viability was determined as 0.801.

`O=C(O)Cc1cccc(OCCCN(Cc2cccc(C(F)(F)F)c2Cl)CC(c2ccccc2)c2ccccc2)c1` + CCOc1ccccc1-n1c(C(C)N2CCN(C(=O)COc3ccc(Cl)cc3)CC2)nc2ccccc2c1=O [erastin]: the relative cell viability came out at 0.855.

`Cc1cc(SCc2sc(-c3ccc(C(F)(F)F)cc3)nc2C)ccc1OCC(=O)O` + CCOc1ccccc1-n1c(C(C)N2CCN(C(=O)COc3ccc(Cl)cc3)CC2)nc2ccccc2c1=O [erastin]: the relative cell viability turned out to be 0.529.

In the case of `CCCc1cc(-c2nc(-c3ccc(C)cc3)cs2)ccn1` [Fatostatin] + CCOc1ccccc1-n1c(C(C)N2CCN(C(=O)COc3ccc(Cl)cc3)CC2)nc2ccccc2c1=O [erastin], the relative cell viability worked out at 0.534.

Take `CCNC1(C(N)=O)CCN(c2ncnc3c2nc(-c2ccccc2Cl)n3-c2ccc(Cl)cc2)CC1` [Otenabant] + CCOc1ccccc1-n1c(C(C)N2CCN(C(=O)COc3ccc(Cl)cc3)CC2)nc2ccccc2c1=O [erastin]: the relative cell viability turned out to be 0.441.

On to `CC1=C[C@]2(O)O[C@@]3(CC2=C(C)C)[C@@H](C)CC[C@@H]13` [Curcumenol] + CCOc1ccccc1-n1c(C(C)N2CCN(C(=O)COc3ccc(Cl)cc3)CC2)nc2ccccc2c1=O [erastin], for which the relative cell viability amounted to 0.55.

Regarding `CCCCCCCCCCCC1=C(O)C(=O)C=C(O)C1=O` [Embelin] + CCOc1ccccc1-n1c(C(C)N2CCN(C(=O)COc3ccc(Cl)cc3)CC2)nc2ccccc2c1=O [erastin], the relative cell viability came out at 0.72.

`C[C@H](CCOc1cccc(CC(=O)O)c1)N(Cc1cccc(C(F)(F)F)c1Cl)CC(c1ccccc1)c1ccccc1` [RGX-104 free Acid] + CCOc1ccccc1-n1c(C(C)N2CCN(C(=O)COc3ccc(Cl)cc3)CC2)nc2ccccc2c1=O [erastin]: the relative cell viability stood at 0.564.

On to `O=C(O)c1cc(F)c2nc(N3[C@@H]4CC[C@H]3C[C@@H](OCc3c(-c5ccccc5OC(F)(F)F)noc3C3CC3)C4)sc2c1` [Tropifexor] + CCOc1ccccc1-n1c(C(C)N2CCN(C(=O)COc3ccc(Cl)cc3)CC2)nc2ccccc2c1=O [erastin], for which the relative cell viability amounted to 0.658.

Consider `O=C(OC(C(F)(F)F)C(F)(F)F)N1CCN(Cc2ccc(C(F)(F)F)cc2N2CCCC2)CC1` + CCOc1ccccc1-n1c(C(C)N2CCN(C(=O)COc3ccc(Cl)cc3)CC2)nc2ccccc2c1=O [erastin], for which the relative cell viability was determined as 0.583.

Consider `CC(C)[C@H](N=C(NS(=O)(=O)c1ccc(Cl)cc1)N1C[C@H](c2ccccc2)C(c2ccc(Cl)cc2)=N1)C(N)=O` + CCOc1ccccc1-n1c(C(C)N2CCN(C(=O)COc3ccc(Cl)cc3)CC2)nc2ccccc2c1=O [erastin], for which the relative cell viability amounted to 0.483.

As to `CC(C)OC(=O)C(C(=O)OC(C)C)=C1SC=CS1` [Malotilate] + CCOc1ccccc1-n1c(C(C)N2CCN(C(=O)COc3ccc(Cl)cc3)CC2)nc2ccccc2c1=O [erastin], the relative cell viability amounted to 0.459.
